Results: ChEMBL document CHEMBL1961873, “Compounds: GSK PKIS; Assays: Nanosyn kinase panel” (2012)

Assays:
[1] = target: Glycogen synthase kinase-3 beta (Homo sapiens) (UniProt P49841); settings: at 1 µM;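 note: reported values are mean percent inhibition of GSK3B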
[2] = target: Homeodomain-interacting protein kinase 1 (Homo sapiens) (UniProt Q86Z02); settings: at 0.1 µM
[3] = target: Homeodomain-interacting protein kinase 1 (Homo sapiens) (UniProt Q86Z02); settings: at 1 µM
[4] = target: T1, Homeodomain-interacting protein kinase 4 (Homo sapiens) (UniProt Q8NE63); settings: at 0.1 µM
T1 sequence (whole entry): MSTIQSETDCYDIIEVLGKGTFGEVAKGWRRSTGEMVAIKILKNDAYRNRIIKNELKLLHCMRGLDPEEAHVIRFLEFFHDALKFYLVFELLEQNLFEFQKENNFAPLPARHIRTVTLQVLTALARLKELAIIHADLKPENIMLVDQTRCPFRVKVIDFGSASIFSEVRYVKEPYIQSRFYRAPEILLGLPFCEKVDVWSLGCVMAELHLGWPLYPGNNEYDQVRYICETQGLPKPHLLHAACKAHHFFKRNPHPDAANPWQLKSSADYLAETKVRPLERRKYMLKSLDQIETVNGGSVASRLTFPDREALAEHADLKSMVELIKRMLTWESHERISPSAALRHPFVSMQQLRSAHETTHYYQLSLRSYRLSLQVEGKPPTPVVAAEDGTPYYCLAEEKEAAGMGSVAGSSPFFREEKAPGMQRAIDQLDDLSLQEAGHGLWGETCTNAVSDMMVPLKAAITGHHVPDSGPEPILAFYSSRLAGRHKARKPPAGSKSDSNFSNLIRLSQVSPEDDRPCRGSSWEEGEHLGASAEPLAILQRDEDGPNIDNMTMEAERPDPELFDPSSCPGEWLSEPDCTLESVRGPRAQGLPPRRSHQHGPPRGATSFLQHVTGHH

[5] = target: T1, Homeodomain-interacting protein kinase 4 (Homo sapiens); settings: at 1 µM
[6] = target: Mitogen-activated protein kinase 9 (Homo sapiens) (UniProt P45984); settings: at 0.1 µM
Sequence of Mitogen-activated protein kinase 9 (Homo sapiens) (P45984 whole entry, looked up): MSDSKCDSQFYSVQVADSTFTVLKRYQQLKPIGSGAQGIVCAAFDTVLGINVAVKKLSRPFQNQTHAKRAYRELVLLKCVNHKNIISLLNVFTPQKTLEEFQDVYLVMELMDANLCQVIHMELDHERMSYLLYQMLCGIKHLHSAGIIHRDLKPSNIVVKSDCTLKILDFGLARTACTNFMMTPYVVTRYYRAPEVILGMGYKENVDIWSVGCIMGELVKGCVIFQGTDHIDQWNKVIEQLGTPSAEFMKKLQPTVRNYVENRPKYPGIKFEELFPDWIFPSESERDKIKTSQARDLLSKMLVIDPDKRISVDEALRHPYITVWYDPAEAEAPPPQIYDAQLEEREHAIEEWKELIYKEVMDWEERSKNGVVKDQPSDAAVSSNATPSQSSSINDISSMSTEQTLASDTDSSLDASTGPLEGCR

[7] = target: Mitogen-activated protein kinase 9 (Homo sapiens) (UniProt P45984); settings: at 1 µM
[8] = target: Mitogen-activated protein kinase 1 (Homo sapiens) (UniProt P28482); settings: at 0.1 µM
Sequence of Mitogen-activated protein kinase 1 (Homo sapiens) (P28482 whole entry): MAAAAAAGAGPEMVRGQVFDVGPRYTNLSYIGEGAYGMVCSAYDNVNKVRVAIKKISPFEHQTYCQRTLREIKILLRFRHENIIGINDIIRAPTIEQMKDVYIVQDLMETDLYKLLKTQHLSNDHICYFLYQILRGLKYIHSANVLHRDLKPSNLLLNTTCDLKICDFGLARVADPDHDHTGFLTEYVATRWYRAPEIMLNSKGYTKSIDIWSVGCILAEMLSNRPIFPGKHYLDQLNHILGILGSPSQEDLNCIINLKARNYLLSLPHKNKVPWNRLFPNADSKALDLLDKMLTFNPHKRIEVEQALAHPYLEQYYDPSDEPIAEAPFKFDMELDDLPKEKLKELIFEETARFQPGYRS

[9] = target: Mitogen-activated protein kinase 1 (Homo sapiens) (UniProt P28482); settings: at 1 µM
[10] = target: Mitogen-activated protein kinase 3 (Homo sapiens) (UniProt P27361); settings: at 0.1 µM;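 note: each value is a mean inhibition figure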
Sequence of Mitogen-activated protein kinase 3 (Homo sapiens) (P27361 whole entry): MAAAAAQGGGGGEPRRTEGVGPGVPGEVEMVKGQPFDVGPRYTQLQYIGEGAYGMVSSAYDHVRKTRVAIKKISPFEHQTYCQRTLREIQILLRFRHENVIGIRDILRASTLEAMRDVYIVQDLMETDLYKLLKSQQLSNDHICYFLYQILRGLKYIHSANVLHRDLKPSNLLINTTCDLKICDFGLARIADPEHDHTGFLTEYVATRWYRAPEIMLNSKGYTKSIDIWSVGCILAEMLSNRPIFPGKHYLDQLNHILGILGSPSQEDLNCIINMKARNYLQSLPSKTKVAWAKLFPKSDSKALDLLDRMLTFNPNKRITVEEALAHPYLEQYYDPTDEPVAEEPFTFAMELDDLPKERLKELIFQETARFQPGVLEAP

Sequence of Glycogen synthase kinase-3 beta (Homo sapiens) (P49841 whole entry, looked up): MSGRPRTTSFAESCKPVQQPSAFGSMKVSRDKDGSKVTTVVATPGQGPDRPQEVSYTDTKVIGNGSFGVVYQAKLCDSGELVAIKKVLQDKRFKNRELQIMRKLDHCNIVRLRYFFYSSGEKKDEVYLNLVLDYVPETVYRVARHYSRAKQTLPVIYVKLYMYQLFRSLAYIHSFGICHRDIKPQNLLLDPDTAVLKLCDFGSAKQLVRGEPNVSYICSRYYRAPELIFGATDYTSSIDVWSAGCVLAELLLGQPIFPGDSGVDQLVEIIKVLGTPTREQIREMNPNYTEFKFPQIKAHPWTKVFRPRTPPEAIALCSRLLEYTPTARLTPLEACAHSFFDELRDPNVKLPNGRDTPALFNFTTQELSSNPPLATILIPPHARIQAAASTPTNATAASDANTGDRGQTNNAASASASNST
Sequence of Homeodomain-interacting protein kinase 1 (Homo sapiens) (Q86Z02 whole entry, looked up): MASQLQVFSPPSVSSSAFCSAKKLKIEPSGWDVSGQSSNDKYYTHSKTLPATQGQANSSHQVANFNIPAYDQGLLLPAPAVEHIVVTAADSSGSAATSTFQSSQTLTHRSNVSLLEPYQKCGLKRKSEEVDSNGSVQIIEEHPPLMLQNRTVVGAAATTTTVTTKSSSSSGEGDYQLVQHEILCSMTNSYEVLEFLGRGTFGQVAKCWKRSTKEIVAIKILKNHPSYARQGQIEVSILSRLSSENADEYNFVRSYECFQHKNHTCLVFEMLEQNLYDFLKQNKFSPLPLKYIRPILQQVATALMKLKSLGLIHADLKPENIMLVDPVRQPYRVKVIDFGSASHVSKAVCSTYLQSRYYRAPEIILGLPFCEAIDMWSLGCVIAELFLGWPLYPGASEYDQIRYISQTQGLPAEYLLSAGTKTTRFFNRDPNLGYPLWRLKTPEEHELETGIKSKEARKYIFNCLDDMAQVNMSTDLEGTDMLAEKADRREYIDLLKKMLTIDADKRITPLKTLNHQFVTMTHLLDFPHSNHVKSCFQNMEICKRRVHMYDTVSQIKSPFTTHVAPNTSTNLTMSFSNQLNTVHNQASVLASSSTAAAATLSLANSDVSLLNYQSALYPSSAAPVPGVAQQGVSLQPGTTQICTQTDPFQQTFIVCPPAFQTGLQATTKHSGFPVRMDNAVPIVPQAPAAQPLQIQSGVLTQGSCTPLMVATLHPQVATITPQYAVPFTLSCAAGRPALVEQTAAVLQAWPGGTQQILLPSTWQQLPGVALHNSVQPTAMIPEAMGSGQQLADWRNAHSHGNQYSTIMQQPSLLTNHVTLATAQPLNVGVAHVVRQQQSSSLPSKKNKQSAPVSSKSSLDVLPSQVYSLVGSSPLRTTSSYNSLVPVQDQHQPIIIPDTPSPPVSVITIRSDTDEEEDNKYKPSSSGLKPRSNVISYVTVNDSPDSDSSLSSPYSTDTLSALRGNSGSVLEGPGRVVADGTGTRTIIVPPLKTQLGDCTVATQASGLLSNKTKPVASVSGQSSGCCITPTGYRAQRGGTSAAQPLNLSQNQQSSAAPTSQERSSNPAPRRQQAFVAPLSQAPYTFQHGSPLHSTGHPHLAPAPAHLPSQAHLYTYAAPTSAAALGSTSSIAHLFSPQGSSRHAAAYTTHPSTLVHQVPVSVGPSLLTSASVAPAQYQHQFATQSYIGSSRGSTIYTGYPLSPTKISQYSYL

| Compound | inhibition [1] [%] | inhibition [2] [%] | inhibition [3] [%] | inhibition [4] [%] | inhibition [5] [%] | inhibition [6] [%] | inhibition [7] [%] | inhibition [8] [%] | inhibition [9] [%] | inhibition [10] [%] |
| --- | --- | --- | --- | --- | --- | --- | --- | --- | --- | --- |
| Cc1ccc(C(=O)NC2CCC2)cc1-c1ccc(C(=O)NCC2CC2)cc1 | 3.43 | -0.93 | 2.06 | -0.06 | 1.07 | 2.74 | 3.35 | 0.32 | 3.11 | 2.05 |
| C/C(Nc1ccc(S(N)(=O)=O)cc1)=C1/C(=O)Nc2ccccc21 | 9.04 | -1.51 | -1.35 | 0.16 | 2.56 | -3.47 | 3.67 | 3.1 | -2.06 | 2.55 |
| CCc1cccc(CC)c1/C=C/c1cncc(C(=O)NC)c1 | 7.96 | 1.64 | 7.03 | 1.04 | 4.82 | 4.45 | 7.37 | 1.29 | 1 | 2.05 |
| C#Cc1cccc(Nc2ncnc3ccc(OCCCCNCCS(C)(=O)=O)cc23)c1 | 1.89 | -3.09 | -1.22 | 4.39 | 24.9 | 3.91 | 4.58 | 5.06 | 5.46 | 4.38 |
| CCc1nccc2c1nc(-c1nonc1N)n2CC | 8.38 | -0.74 | 6.91 | 0.62 | 9.48 | 3.7 | 3.34 | -1.66 | 0.54 | 1.33 |
| Cc1ccc(NC(=O)c2ccoc2)cc1-c1ccc(C(=O)NCC2CC2)cc1 | -0.68 | -3.48 | 0.37 | 0.84 | 0.22 | 3.16 | 2.57 | 3.2 | 3.37 | 2.67 |
| O=C(NCC1CC1)c1ccc(-c2cccc(C(=O)NC3CC3)c2)cc1 | 0.48 | -0.22 | 5.27 | 2.02 | 5.47 | 3.38 | 2.6 | 1.42 | 1.43 | 1.22 |
| COc1cc2ncn(-c3cc(OCc4cccs4)c(C(N)=O)s3)c2cc1OC | 7.28 | 1.93 | 18.1 | 20.2 | 63.3 | 0.6 | 4.51 | 5.16 | 2.33 | 3.68 |
| C[C@@H](Oc1cc(-n2cnc3ccc(OCC4CCN(C)CC4)cc32)sc1C(N)=O)c1ccccc1Cl | 8.9 | -1.26 | 8.77 | 3.09 | 21.8 | 7.22 | 10.9 | 7.6 | 8.78 | 4.68 |
| C[C@@H](Oc1cc(-n2cnc3ccc(OC4CCN(C)CC4)cc32)sc1C(N)=O)c1ccccc1Cl | -0.12 | -4.32 | 2.08 | 3.54 | 28.7 | 1.24 | 5.06 | 5.74 | 6.64 | 3.11 |
| Cc1nnc(-c2ccc(C)c(-c3ccc(C(=O)NCc4ccc(Cl)cc4)cc3)c2)o1 | 4.25 | -2.88 | -3.98 | -0.69 | 0.29 | 4.09 | 4.44 | 8.3 | 4.45 | 2.96 |
| Fc1ccc(-c2ncn(CCCN3CCOCC3)c2-c2ccncc2)cc1 | 1.01 | -3.44 | -1.47 | -2.02 | -2.54 | 2.43 | 6.68 | 0.12 | 1.09 | 4.06 |
| O=C1Nc2ccccc2/C1=C/Nc1ccc(-n2cncn2)cc1 | 25.4 | 2.9 | 5.5 | 0.86 | 3.17 | 5.47 | 12.1 | 6.04 | 6.4 | 93.3 |
| CCN(CC)Cc1ccc(Nc2nccc(-c3cnn4ncccc34)n2)cc1 | 62.3 | 50.6 | 71.9 | 18.1 | 59 | 6.18 | 30.9 | 6.89 | 15.8 | – |
| CN1CCN(CCCNc2nc3ccc(Oc4ccc(NC(=O)Nc5cc(C(F)(F)F)ccc5F)cc4)cc3[nH]2)CC1 | -1.5 | -6.94 | -3.43 | 6.45 | 40.6 | 3.11 | 8.71 | 1.47 | 0.12 | 1.55 |
| CN(C)c1ccc2c(c1)/C(=C/Nc1ccc(S(N)(=O)=O)cc1)C(=O)N2 | 24.2 | 0.15 | 12 | -0.09 | 6.94 | 3.27 | 2.71 | 1.12 | 2.53 | 0.06 |
| COc1ccc2ncn(-c3cc(O[C@H](C)c4ccccc4Cl)c(C(N)=O)s3)c2c1 | -0.28 | -4.71 | -1.67 | 0.62 | 5.59 | 2.17 | -0.22 | 5.14 | 4.54 | 4.56 |
| Clc1ccc(CNc2nccc(-c3cnn4ncccc34)n2)cc1 | 11.6 | 14.8 | 57.9 | 11.9 | 49 | 3.52 | 5.1 | 4.19 | 3.23 | 3.04 |
| COc1cc2ncn(-c3cc(OCCc4ccccc4)c(C(N)=O)s3)c2cc1OC | 0.1 | -0.4 | 3.92 | 2.74 | 19.1 | 4.17 | 3.52 | 1.47 | 3.64 | 0.38 |
| COc1cc2ncn(-c3cc(OCc4ccccc4C(F)(F)F)c(C(C)=O)s3)c2cc1OC | 2.85 | -0.68 | 4.77 | 3.23 | 7.24 | 0.67 | 0.69 | 5.64 | 5.81 | 3.61 |

| Compound | inhibition [1] [%] | inhibition [2] [%] | inhibition [3] [%] | inhibition [4] [%] | inhibition [5] [%] | inhibition [6] [%] | inhibition [7] [%] | inhibition [8] [%] | inhibition [9] [%] | inhibition [10] [%] |
| --- | --- | --- | --- | --- | --- | --- | --- | --- | --- | --- |
| NS(=O)(=O)c1ccc(N/N=C2\C(=O)Nc3ccc(-c4cnco4)cc32)cc1 | 65.2 | -2.16 | 25.2 | 3.05 | 15.6 | 0.65 | 2.38 | 3.21 | 7.04 | 2.36 |
| CCC(=O)Nc1ccc(C)c(-c2ccc(C(=O)NCC3CC3)cc2)c1 | 2.31 | -3.16 | -2.43 | 0.11 | 0.55 | 2.92 | 4.2 | 4.32 | 4.25 | 2.94 |
| CN(C)CCOc1ccc(-c2cc(-c3ccc4c(c3)CCC4=NO)c(-c3ccncc3)o2)cc1 | 0.28 | -5.92 | 2.06 | 0.15 | 2.98 | -1.3 | 3.02 | -0.58 | 0.91 | -1.4 |
| COc1cc(Nc2ncc3c(C)nc(-c4cccc(Oc5ccccc5)c4)n3n2)cc(OC)c1OC | 0.75 | 0.25 | 10.8 | 2.78 | 7.44 | 2.43 | 4.03 | 2.11 | 8.58 | 4.14 |
| c1ccc(Oc2ccc(Nc3ncc(-c4ccccc4)o3)cc2)cc1 | 7.42 | 1.51 | 3.29 | -0.61 | 1.2 | 0.54 | 2.94 | -1.99 | 6.11 | 1.01 |
| CS(=O)(=O)CCNCc1cc(-c2cc3c(Nc4ccc(OCc5cccc(F)c5)c(Cl)c4)ncnc3s2)cs1 | 1.78 | -2.22 | -1.08 | -0.67 | 1.29 | 3.11 | 7.13 | 5.61 | 7.79 | 4.58 |
| Fc1ccc(-c2c(-c3ccncc3)nc3n2CCS3)cc1 | 3.12 | -3.99 | 4.73 | -1.11 | 5.51 | 2.29 | 4.26 | 2.87 | 3.3 | 2.96 |
| O=C1Nc2ccc(I)cc2C1=Cc1cc(Br)c(O)c(Br)c1 | 5.98 | -1.21 | 6.66 | -0.29 | 6.76 | 5.13 | 7.68 | 2.02 | 4.96 | 3.73 |
| COc1ccc2cc(-c3c(-c4ccncc4)nc(-c4ccc([S+](C)[O-])cc4C)n3C)ccc2c1 (stereo not drawn) | 14.7 | 3.05 | 6.01 | 2.25 | 5.99 | 0.79 | 8.03 | -0.46 | -2.44 | 0.3 |
| CN(C)CCCNc1nccc(-c2c(-c3ccc(F)cc3)nn3cc(C(F)(F)F)ccc23)n1 | 7.7 | -4.22 | 1.54 | 4.04 | 8.4 | 2.73 | 11 | 1.62 | 2.71 | 2.96 |
| COc1cccc(-n2cnc3c(N/N=C/c4ccncc4)ncnc32)c1 | 32.4 | -2.33 | -0.32 | -0.66 | 3.74 | -1.67 | -0.57 | -1.43 | -0.07 | 0.83 |
| NC(=O)c1cc(-c2ccncc2)cc(-c2ccccc2)c1N | 9.17 | -1.44 | -0.02 | 1.54 | 4.34 | 5.97 | 6.49 | 4 | 6.15 | 3.98 |
| NCc1ccc(-n2c(-c3nonc3N)nc3cnccc32)cc1 | 60.1 | 1.51 | 9.18 | 0.98 | 5.32 | 7.98 | 6.05 | 6.45 | 8.32 | 4.41 |
| c1ccc(-c2n[nH]cc2-c2ccnc(-c3ccc(OCCN4CCOCC4)cc3)c2)nc1 | 5.85 | 0.91 | 2.07 | 3.43 | 5.51 | 0.62 | 5.45 | -2.8 | -3.16 | -0.63 |
| CCS(=O)(=O)c1ccc(OC)c(Nc2ncc(-c3cccc(-c4ccccc4F)c3)o2)c1 | 7.6 | 1.49 | 6.56 | 3.89 | 17.3 | 0.09 | 6.86 | -1.77 | -3.35 | -2.17 |
| COc1cc(Nc2ncc3c(C)nc(-c4cccc(C(F)(F)F)c4)n3n2)cc(OC)c1OC | 28.1 | 4.84 | 26.8 | 1.83 | 9.08 | 0.45 | 4.58 | 5.55 | 13 | 4.86 |
| Nc1nccc(-c2c(-c3ccc(F)cc3)ncn2C2CCC(O)CC2)n1 (stereo not drawn) | 14.1 | 2.2 | 4 | 1.22 | 3.26 | 9.42 | 53.3 | – | -2.72 | -0.59 |
| COc1ccc2cc(-c3c(-c4ccncc4)nc(-c4ccc(S(C)(=O)=O)cc4C)n3C)ccc2c1 | 6.76 | 0.5 | -0.46 | -0.03 | 1.88 | 4.44 | 10.1 | 5.2 | 5.44 | 3.83 |
| COC(=O)Nc1nc2ccc(Sc3ccc(NC(=O)Nc4cc(C(F)(F)F)ccc4F)cc3)cc2[nH]1 | 1.89 | 1.74 | 3.89 | 3.14 | 25.5 | 33.9 | 6.37 | -0.51 | -0.71 | 1.68 |
